# Data published in PubChem BioAssay AID743269 (The Scripps Research Institute Molecular Screening Center, 2014).
# Among all 370,000 compounds or so, about 2,400 (0.65%) were called active. Many of the other results were omitted from the sample, so actives are more common in it than they were. A number with no mark means an inactive call.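 Rule for the calls: active = inhibition above the screen-wide mean plus 3 SD (cut at about 13% in these data); inactive = the rest.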
# Tested on: HIV-1 integrase (with human LEDGF/p75)
# Experiment: blockers of LEDGF/p75-dependent integrase strand transfer – biochemical, TR-FRET, high throughput, primary screen (AID 743269);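 note: signal is the Cy5 over europium emission ratio at 671 and 618 nm; 0% = plate median of compound wells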
# Details: TR-FRET IN-LEDGF/p75 DNA integration, Eu/Cy5; at 3.7 µM; active compounds read high
row,SMILES,inhibition
1,O=C(Nc1ccc(F)cc1)c1cccnc1N1CCOCC1,1.85%
2,COC(=O)C1CN(Cc2cn(Cc3ccc(F)cc3)nn2)CCS(=O)(=O)N1Cc1ccc(Cl)cc1 (stereo not given),0.07%
3,CC1(OC(=O)C2CCCC2)C(=O)C=C2C=C(c3ccc(C#N)cc3)OC=C2C1=O (stereo not given),13.4% (active)
4,O=C(O)c1ccc(NN=CC2=C(N3CCOCC3)/C(=C/c3ccccc3)CC2)cc1,27.7% (active)
5,Cc1ccc(-n2c(SCC(=O)Nc3ccc(S(=O)(=O)Nc4nccs4)cc3)nnc2-c2ccccn2)cc1,-3.23%
6,CCOCCOC(=O)C1=C(C)N(C)C(=O)NC1c1ccccc1F (stereo not given),-1.24%
7,COC(=O)C[C@H]1CC[C@H]2[C@H](COc3ccc(NC(=O)C4CC4)cc3C(=O)N2C)O1,2.4%
8,Cn1c(SCC(=O)N2CCCC2)nnc1-c1ccc2c(c1)OCO2,0.18%
9,COc1ccc(C2CC(c3cccs3)=NN2C(=O)COC(=O)c2cc3ccccc3cc2O)cc1OC (stereo not given),23% (active)
10,CN(Cc1ccccc1)C(=O)CCNC(=O)Cn1cnc2ccccc2c1=O,-0.32%
11,CCn1nc(C)c(CN2CCN(Cc3ccc(OC)c(C)c3C)C(CCO)C2)c1C (stereo not given),13.4% (active)
12,O=C(CCN1C(=O)c2ccccc2C1=O)NCCCn1ccnc1,1.21%
13,CC(=O)C1(C(=O)Nc2nccs2)CC(c2ccccc2C(F)(F)F)=NO1 (stereo not given),1.17%
14,COC(=O)[C@]12C[C@H](CC(=O)N3CCOCC3)C(=O)N(Cc3ccc(Cl)cc3Cl)C1=C[C@H](C(C)C)O[C@@H]2C1CC1,-2.5%
15,Oc1c(CN2CCOCC2)ccc(CN2CCOCC2)c1O,58% (active)
16,COCc1cc(C)nc2sc(C(=O)NC3CCCCC3)c(N)c12,0.63%
17,Cc1ccc2c(c1)N(CC(=O)N1CCCc3ccccc31)C(=O)C(C)O2 (stereo not given),4.28%
18,Clc1ccc(C2=CSC3=Nc4cccc5cccc(c45)N23)cc1,37.2% (active)
19,O=C(NCCc1c[nH]c2ccccc12)OCc1cn(-c2c(F)cccc2F)nn1,4.42%
20,NNc1cccc(C=Cc2ccccc2)cc1=O,29.3% (active)
21,COc1ccc(C(C)=O)cc1CSc1nc2nc(C)cc(C)n2n1,-4%
22,Cc1ccc(C(=O)N(Cc2ccccn2)CC2CCCO2)cc1 (stereo not given),-1.5%
23,CCOc1ccc(-n2c(SCC(=O)Nc3cc(C)c(NC(=O)c4ccccc4)cc3OC)nnc2-c2cccs2)cc1,1.97%
24,O=C(O)C(CCc1ccccn1)c1ccccc1 (stereo not given),0.2%
25,COC(=O)C1CN(CC(C)C)CCS(=O)(=O)N1Cc1ccc(F)cc1 (stereo not given),-4.4%
26,Cc1ccc(N=C2NC(=O)/C(=C/C=C/c3ccco3)S2)cc1C,16.8% (active)
27,Cc1ccc(-n2c(COc3ccccc3)nnc2SCC(=O)Nc2ccc3c(c2)OCCO3)cc1,-2.45%
28,CCOC(=O)c1ccn(-c2nc(-c3ccco3)cc(C(F)(F)F)n2)n1,-1.1%

row,SMILES,inhibition
1,Oc1cccc(/C=N/Nc2ccc(Cl)nn2)c1O,18.5% (active)
2,Cc1ccc(NC(=S)NNC(=O)CSc2nnc(SCc3ccccc3Cl)s2)cc1,3.99%
3,O=C(CN1CCN(S(=O)(=O)c2cc(Cl)ccc2Cl)CC1)c1ccc(O)c(O)c1,50.6% (active)
4,C=C(C)C1CC23C(=O)C4(C(=O)c5ccccc5)C[C@@]5(C)CCC(CC2C1(C)C)(C4=O)C35OC (stereo not given in full),-2.25%
5,COc1ccc(-c2cc(-c3nnc(SCc4ccc([N+](=O)[O-])cc4)n3N)[nH]n2)cc1,-1.38%
6,Clc1cc(NC2CCCCC2)ncn1,21.7% (active)
7,O=C(NCc1ccccn1)c1cnc2sccn2c1=O,3.23%
8,Cc1cc([N+](=O)[O-])c(NC2CCCCC2)c([N+](=O)[O-])c1,0.17%
9,CCN(CC)C(=O)CC[C@H]1CC[C@]2(CCCN(Cc3ccc(Cl)cc3)C2)O1,3.81%
10,COc1cc(NC(=O)COC(=O)c2ccc([N+](=O)[O-])s2)cc(OC)c1OC,32.2% (active)
11,CCOC(=O)c1c(C)oc2cc(Br)c(OCC(N)=O)cc12,-0.08%
12,COc1cccc(C2CC(c3cccs3)=NN2C(=O)CSC2=NCCS2)c1OC (stereo not given),-1.38%
13,COc1cccc(/C=C2\CC3(OC(C)=O)CCCN2C3)c1 (stereo not given),-3.9%
14,CSc1ccc(-c2c(C#N)c(N)nc3c2c(C)nn3-c2ccccc2)cc1,-1.93%
15,Cc1ccccc1CN1CCCCC(NC(=O)c2cccc(C#N)c2)C1=O (stereo not given),-3.73%
16,O=C(CSc1nc2ccccc2nc1N1CCCCC1)N1CCN(S(=O)(=O)c2cccc([N+](=O)[O-])c2)CC1,7.35%
17,C=CCN(C(=O)[C@@H](CCCC)[C@@H](O)c1ccc(Cl)cc1)c1ccccc1,2.74%
18,Oc1cc(O)c2c(c1)OC(c1ccc(O)c(O)c1)C(O)C2 (stereo not given),17.4% (active)
19,Cc1ccsc1/C=N/NC(=O)Cc1cc(=O)[nH][nH]1,-1.18%
20,O=C(c1ccncc1)N1CC[C@H]2[C@H](CCCN2Cc2ccc(F)cc2)C1,1.57%
21,CC(=O)Nc1ccc(OC[C@@H](O)CN2CCC(C(O)(c3ccccc3)c3ccccc3)CC2)cc1,-1.09%
22,Cc1c(C)c2c(OCC(=O)N[C@@H](C(=O)O)c3ccccc3)cc3c(c2oc1=O)CCC(C)(C)O3,-4.85%
23,COc1ccccc1C(=O)NC1CCCCN(C(C)C)C1=O (stereo not given),-1.35%
24,CN(C)Cc1cn(-c2ccc(-c3noc4c3C(=O)N(CC(=O)N3CCOCC3)CC4)cc2)nn1,-1.95%
25,O=C(CSc1nc2ccccc2s1)NN=Cc1ccc(O)cc1O,-3.78%
26,COc1ccc(-n2c(SCC(=O)Nc3ccc4c(c3)OCCO4)nnc2-c2ccc(Cl)cc2)cc1,3.45%
27,C=CCN1C(=O)[C@@H](CC(=O)N2CCN(C(=O)OCC)CC2)[C@]2(C(=O)OCC)CCCCC/C=C/12,-0.68%
